This is a sample that favours compounds with a hit; in the whole collection about 19% have one here.
IL-1B inflam inh: qHTS for Inhibitors of Inflammasome Signaling: IL-1-beta AlphaLISA Primary Screen; 4.7% of 360,000 active; THP-1 LPS/ATP IL-1B secretion, AlphaLISA, 16 h; stronger effect = lower value; activity change, % at 57.5 µM; in the data active = activity change below about -50%; inconclusive = mostly about -30% to -49%; also: % is scaled to controls: 0 for no effect and ±100 for the full control effect
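THP-1 cells pretreated 1 hr with compounds (up to 57.5 uM final), then stimulated with LPS (250 ng/mL final) plus ATP (1.25 mM final); secreted IL-1B measured by AlphaLISA after 16 hr, decreased signal indicating inhibition.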
DT40 TDP1 CPT: qHTS for Inhibitors of human tyrosyl-DNA phosphodiesterase 1 (TDP1): qHTS in cells in presence of CPT; 12% of 420,000 active; Potency, µM (titrated, usually from 46.2 µM), inactives show at the highest dose activity change, negative = growth inhibition, actives largely listed as inhibitors; chicken DT40 Tdp1-/-;hTDP1 cells + 20 nM CPT, ATP luminescence, 48 h; also: potency is read from the fitted curve at half-maximal effect; % is scaled to controls: 0 for no effect and ±100 for the full control effect; nearly all actives have a fitted effect of over 55% in size
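Cell growth measured by CellTiter-Glo luminescence after a minimum 48 h, 37 C compound exposure with 20 nM CPT in Tdp1-knockout DT40 cells stably expressing hTDP1, seeded 400/well; qHTS titration format.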
TDP1 cell noCPT: qHTS for Inhibitors of human tyrosyl-DNA phosphodiesterase 1 (TDP1): qHTS in cells in absence of CPT | 15% of 420,000 active | DT40 Tdp1-/- hTDP1 cells, no CPT, ATP luminescence, 48 h | Potency, µM (series often up to 46.2 µM), for the others: at the top dose activity change, negative = growth inhibition, most hits filed as inhibitors; also: potency is read from the fitted curve at half-maximal effect; % is scaled to controls: 0 for no effect and ±100 for the full control effect; nearly all actives have a fitted effect of over 55% in size
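DT40 Tdp1-/-;hTDP1 cells, no CPT (DMSO vehicle only), 400 cells/well; compounds pin-transferred; ≥48 hr, 37 °C; CellTiter-Glo 30 min RT dark, luminescence read.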
TGFb inhibitor: qHTS for Inhibitors of TGF-b | 1.2% of 410,000 active | HepG2 CAGA-GFP TGF-b/SMAD3 reporter, GFP fluorescence, 18 h; TGF-beta stimulated, 500 pg/mL final | Potency, µM (top dose mostly 46.1 µM), for the others: top-dose activity, negative = inhibition, actives largely listed as inhibitors | AID 588855, 2011; also: potency is read from the fitted curve at half-maximal effect; % is scaled to controls: 0 for no effect and ±100 for the full control effect; nearly all actives have a fitted effect of over 65% in size
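Read-out: total well GFP (ex488/em500-530) summed from mean per-cell fluorescence. Cells: HEPG2 CAGA-GFP, 1% FBS DMEM, 18 h at 37 degrees C with 500 pg/mL final TGF-beta. Unstimulated wells served as the full-inhibition control; stimulated DMSO wells = 0%.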
HepG2 viability: qHTS for Inhibitors of TGF-b: Cytotox Counterscreen | AID 588856, 2011 | HepG2 CAGA-GFP viability, ATP luminescence, 18 h | 0.76% of 410,000 active | Potency, µM (doses to about 46.1 µM), for the others: at the top dose activity change, negative = cytotoxicity, most hits filed as cytotoxic; also: potency is read from the fitted curve at half-maximal effect
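HepG2 CAGA-GFP cells (1000/well, DMEM with 1% FBS) received compound, then TGF-beta at 500 pg/mL final, and were incubated 18 hours at 37 degrees C. Viability was read by CellTiter-Glo luminescence. Media-only wells were set as complete cell-killing and DMSO as no toxicity.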
S-ASM inh: Inhibitors of Secretory Acid Sphingomyelinase (S-ASM): qHTS | AID 504937, 2011 | Potency, µM (top dose mostly 57.5 µM), inactives show at the top dose activity change, negative = inhibition, most hits filed as inhibitors | Sphingomyelin phosphodiesterase (Homo sapiens), P17405 | placental ASM, HMU-PC fluorogenic substrate, 60 min | 0.006% of 340,000 active; also: potency is read from the fitted curve at half-maximal effect
Target sequence (P17405 47-631 limits assumed): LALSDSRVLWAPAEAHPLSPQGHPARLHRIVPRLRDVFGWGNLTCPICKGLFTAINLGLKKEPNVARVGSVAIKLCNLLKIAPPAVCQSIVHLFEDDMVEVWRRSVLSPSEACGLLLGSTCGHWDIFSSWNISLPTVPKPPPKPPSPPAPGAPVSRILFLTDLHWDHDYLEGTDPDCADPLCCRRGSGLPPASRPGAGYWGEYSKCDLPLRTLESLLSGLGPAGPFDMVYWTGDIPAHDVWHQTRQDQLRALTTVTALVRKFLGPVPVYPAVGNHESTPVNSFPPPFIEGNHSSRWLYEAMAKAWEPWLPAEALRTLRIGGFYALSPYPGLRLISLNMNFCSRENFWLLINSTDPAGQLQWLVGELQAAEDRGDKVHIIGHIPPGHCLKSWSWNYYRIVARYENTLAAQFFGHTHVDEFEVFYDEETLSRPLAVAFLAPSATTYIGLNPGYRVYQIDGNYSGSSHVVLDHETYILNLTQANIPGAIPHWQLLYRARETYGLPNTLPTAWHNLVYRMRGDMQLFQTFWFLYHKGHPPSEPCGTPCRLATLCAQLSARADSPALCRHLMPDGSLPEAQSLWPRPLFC
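HMU-PC0 cleavage (9 uM final) by human placental ASM, 60 min at 37 °C following 10 min compound exposure at RT; stopped at pH 10, fluorescence Ex 386/Em 447 nm.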
Numbers without * were called inactive; i = inactive; u = inconclusive; x = no result shown; ! = not active in a repeat; [ ] = another dose, or the depositor's remark. Unless noted, calls follow the shape of the dose curve; as a rule, active = well fitted curve in the direction sought with a large enough effect; inconclusive = small, poorly fitted or top-dose-only effect, or another doubt; inactive = no such curve, though single readings can be large; an effect the other way counts as inactive or inconclusive.

SMILES	IL-1B inflam inh	DT40 TDP1 CPT	TDP1 cell noCPT	TGFb inhibitor	HepG2 viability	S-ASM inh
CCc1ccccc1NC(=O)N1CCc2ccccc2C1	-20	20%	19%	-3%	2%	-1%
O=C1CCCC2=C1C(c1ccc(O)c(O)c1)Nc1ccc3ccccc3c12 (configuration not stated)	-12	u	10µM*	u	-21%	101%
CS(=O)(=O)c1ccc2nc(NC(=O)CCS(=O)(=O)c3ccccc3)sc2c1	-93*	5.2µM*	5.2µM*	u	7.1µM*	1%
CCN(CC)S(=O)(=O)c1ccc2nc(CCl)[nH]c2c1	-82*	26µM*	u	19%	14%	10%
COc1ccc(S(=O)(=O)N(C)C)cc1NC(=O)c1ccc2c(c1)OCCO2	-57*	-22%	-25%	2%	4%	4%
CC(=O)Nc1ccc(NC(=O)c2oc3cc(C)c(C)cc3c2C)cc1	-50*	-10%	-16%	2%	3%	184%
Cc1ccc(CC#N)c(-c2c(CC#N)ccc(C)c2C)c1C	21	u	23µM*	-3%	4%	x
CC(C)(C)c1ccc(C(=O)OCC(=O)NC2CC2)cc1	26	2%	-22%	-13%	5%	-6%
O=C(CC1C(=O)NCCN1C(=O)c1ccc(Cl)cc1)Nc1ccc(F)cc1 (configuration not stated)	-3	1%	11%	9%	-1%	1%
COc1ccc2nc(Nc3ccccc3)sc2c1	-67*	-1%	u	6%	4%	-2%
COc1cc2nc(CN(CCO)C3CS(=O)(=O)CC3O)nc(N3CCCCC3)c2cc1OC (configuration not stated)	x	-6%[9.04 µM]	-4%	x	x	x
Cn1cccc1C(=O)N1CCC[C@@]2(CCN(c3ccccc3)C2)C1	x	u	26µM*	x	x	x
O=S(=O)(Cc1ccc(Cl)cc1)Nc1ccc2c(c1)OCO2	-53*	u	u	u	-7%	0%
CN(C(=O)c1cccc(NC(=O)Cc2cccc(NC(=O)C3CCN(C(=O)CCc4ccccc4)CC3)c2)c1)C1CC1	-17	-96%	23µM*	-28%	8%	0%
Cc1ccc(N2C(=O)CC(Sc3nc(C)cc(C)n3)C2=O)cc1 (configuration not stated)	43	7.3µM*	8.2µM*	-10%	-11%	1%
Cc1cc(C(=O)N/N=C/c2c(C)nn(-c3ccccc3)c2C)n[nH]1	-13	0%	-19%	-25%	-21%	-1%
O=C(NCC1CCCCC1)c1cc(S(=O)(=O)N2CCOCC2)ccc1F	14	-28%	u	2%	5%	4%
CN(C)C1(CNC(=O)C2CCC(=O)N(Cc3ccc(Cl)cc3)C2)CCCCC1 (configuration not stated)	-7	9%	0%	2%	14µM*	0%
Cc1ccc(C)c(CN2C(=O)CSc3ccc(C(=O)NCC(C)CN4CCC(C)CC4)cc32)c1 (configuration not stated)	1	15µM*	u	-28%	-27%	0%
COc1cc(OC)cc(-c2cc3nc4c(c(N5CCN(c6ncccn6)CC5)n3n2)CCCC4)c1	-11	u	23µM*	-3%	10%	2%
CCOC(=O)N1CCN(c2ncc(C(F)(F)F)cc2Cl)CC1	0	u	u	-5%	-16%	7%
CCOc1cc2c(cc1OCC)C(c1ccccc1)N(c1ccccc1)C(=O)C2 (configuration not stated)	-18	16µM*	16µM*	13%	1%	-1%
Cc1oc2ncn(CC(C)C)c(=O)c2c1C(=O)NCCc1ccc(Cl)cc1	x	u	15µM*	u	3%	x
Cc1cc(F)ccc1NC(=O)c1cc(S(=O)(=O)N2CCOCC2)cn1C	-4	1%	-8%	-10%	-20%	9%
Cc1ccc(C)c(OCCCN2CCc3ccccc3C2)c1	7	12µM*	u	1%	-29%	-1%
SMILES	IL-1B inflam inh	DT40 TDP1 CPT	TDP1 cell noCPT	TGFb inhibitor	HepG2 viability	S-ASM inh
O=C(N/N=C\c1ccccc1F)c1ccc(-c2ccccc2)cc1	-4	-12%	0%	-14%	-6%	-2%
CCC(OC(=O)C(CC(C)C)NC(=O)c1ccccc1)C(=O)Nc1nnc(C)s1 (configuration not stated)	17	u	5.8µM*	-4%	-1%	-3%
CCOC(=O)c1ccc(NC(=O)CN2C(=O)c3cccnc3Sc3ccccc32)cc1	x	u	u	-26%	-25%	x
COc1ccc(C(NC(=O)C2CCN(CCOc3ccc(Cl)cc3)CC2)c2cccs2)cc1 (configuration not stated)	-71*	u	u	u	-61%	x
c1ccc(CCNc2nc(-c3ccccn3)cs2)cc1	0	u	7.3µM*	-15%	-19%	3%
Cc1cccc(/C=N/NC(=O)c2cc(Br)ccc2OCc2ccccc2)n1	4	u	23µM*	u	-68%	-4%
CCCCN(C)CCNC(=O)c1c(C)oc2ncnc(N3CCOCC3)c12	x	17%	6%	10%	9%	x
NC(=O)C1CCN(C(=O)CN2C(=O)c3ccccc3S2(=O)=O)CC1	1	-28%	3%	18%	0%	3%
O=C(CCN1C(=O)S/C(=C\c2ccccc2)C1=O)N1CCCCC1	-4	u	u	1%	-11%	-3%
Cc1ccc(CNC(=O)c2nc(-c3ccc(Cl)cc3)n3c2CCCCC3)cc1	x	u	18µM*	u	-25%	x
Cc1ccc(C(=O)N2CCN(c3ccc([N+](=O)[O-])cc3-n3cccc3)CC2)cc1	u	u	18µM*	-6%	-1%	-4%
COc1ccc(NC(=O)N(C)C[C@H]2Oc3c(NC(=O)NC(C)C)cccc3C(=O)N([C@H](C)CO)C[C@@H]2C)cc1	22	2%	1%	-2%	-2%	-6%
CCCNC(=O)C1(C)CCCN(C(=O)COCc2ccccc2)C1 (configuration not stated)	0	5%	15%	14%	6%	x
Fc1cccc(Cc2c(-c3cccc(Cl)c3)nc3c(Cl)cc(C(F)(F)F)cn23)c1	16	-8%	-18%	1%	0%	x

High-throughput results from PubChem BioAssay.
